# For some assays here: Entries with a potency or affinity are not part of this list. Results filed as inconclusive are left out. Unmarked numbers belong to inactive results. Some of the results follow. Activity calls are given as the source filed them. Unless noted, the rule behind the calls is not given here.
# What was measured:
# [1] = CMV-driven luciferase expression suppression in HEK293 – cell-based, luminescence, dry powder, counter-screen for Pax8 inhibitor project, dose response (AID 743020;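 active = signal-lowering compounds whose fitted half-maximal concentration is at or below twice the top tested dose in every run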;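 note: HEK293 cells stably expressing the CMV luciferase reporter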); details: HEK293 CMV-luciferase reporter, SteadyGlo luminescence, 24 h; series mostly up to 35 µM
# [2] = IGROV1 cell killing – plate reader, dry powder samples, PAX8 inhibitor project, dose response (AID 743043); details: IGROV1 ovarian cancer cell cytotoxicity; series mostly up to 35 µM;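 note: more negative means fewer viable cells or more cytotoxicity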
# [3] = OVCAR-3 cell viability loss – plate reader, dry powder samples, PAX8 inhibitor project, dose response (AID 743044); details: NIH:OVCAR-3 ovarian cancer cell viability, active compounds read low; at 4.2 µM unless noted
# [4] = toxicity toward immortalized ovarian surface epithelium – cell-based, plate reader, dry powder samples, cytotoxicity control for PAX8 inhibitor project, dose response (AID 743045); details: IOSE-T80 ovarian epithelial cells; series mostly up to 35 µM;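 note: 0% = neutral control median and -100% = positive control median; more negative values mean more cell killing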
# [5] = general cell-killing toxicity readout – plate reader, dry powder samples, cytotoxicity control for PAX8 inhibitor project, dose response (AID 743021); details: cell line, non-specific cytotoxicity counter-screen; series mostly up to 35 µM
# [6] = small-molecule DNA binding by polarization – biochemical, fluorescence polarization, cherry-pick, counter-screen for EWS/Fli inhibitor project, dose response (AID 720586;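 active = fitted curve reaches a 35% signal fall AC35 below twice the sample's top valid tested dose, actives reach about 48 µM in these data; inactive = the rest, including activity in the rising direction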;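 note: 0% = neutral control median and -100% = 10 µM mitoxantrone control median; lower polarization ratio signals compound binding to DNA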); details: salmon sperm DNA acridine orange fluorescence polarization; series mostly up to 68 µM
# [7] = RMG-1 ovarian cancer cell viability loss – cherry-pick, dose response (AID 687029;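 active = signal drop whose fitted half-maximal concentration is at most twice the top valid dose, in every test run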;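 note: cells exposed to compound for 96 hours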); details: RMG-1 viability, CellTiterGlo ATP luminescence, 96 h; series mostly up to 35 µM
compound,measurement,setting,value
COc1ccc(-c2ccc([C@@H]3[C@@H](CO)N4CCCCN(C(=O)Cc5ccccc5)C[C@H]34)cc2)cc1,outcome,[1],inactive
same,outcome,[2],inactive
same,max activity,[3],-18.2% [at 35 µM]
same,outcome,[4],inactive
CC1CC(C)(O)CC(C(O)CC2CC(=O)NC(=O)C2)C1=O (stereo unspecified),outcome,[1],inactive
same,outcome,[5],inactive
O=C1NC(=O)N(CCc2ccc(F)cc2)C(=O)/C1=C/C=C/c1ccccc1,outcome,[6],inactive
CC12CCC(O)CC1CCC1C2CCC2(C)C(C3=CC(=O)OC3)CCC12O (stereo unspecified),outcome,[7],inactive
same,outcome,[5],inactive
C[C@]12CC[C@H]3[C@@H](CC[C@]4(O)C[C@@H](O)CC[C@]34C=O)[C@@]1(O)CC[C@@H]2C1=CC(=O)OC1,outcome,[5],inactive
CCCCN=C[C@]12CCC(O)CC1(O)CCC1[C@@H]2CC[C@]2(C)[C@H](C3C=CC(=O)O3)CCC12O (stereo partly specified),outcome,[1],inactive

# From PubChem BioAssay
